Legend:
Assay type in all cases: functional
[1] = target: Solute carrier family 2, facilitated glucose transporter member 1 (Homo sapiens) (UniProt P11166); experiment: ST_JUDE_LEISH: Cytotoxicity at 2uM final concentration against transgenic Leishmania Mexicana promastigotes LmGLUT1 that are glucose transport deficient and complemented with the human glucose transporter GLUT1. Activity is measured by DNA content using SYBR green in vitro
[2] = target: Hexose transporter 1 (Plasmodium falciparum) (UniProt O97467); experiment: ST_JUDE_LEISH: Cytotoxicity at 2uM final concentration against transgenic Leishmania Mexicana promastigotes LmPfHT that are glucose transport deficient and complemented with the Plasmodium falciparum hexose transporter. Activity is measured by DNA content using SYBR green in vitro
[3] = target: Glucose transporter (Leishmania mexicana) (UniProt O61059); experiment: ST_JUDE_LEISH: Cytotoxicity at 2uM final concentration against transgenic Leishmania Mexicana promastigotes LmGT2 that are glucose transport deficient and complemented with the L. Mexicana glucose transporter 2. Activity is measured by DNA content using SYBR green in vitro

Solute carrier family 2, facilitated glucose transporter member 1 (Homo sapiens), sequence (P11166 whole entry): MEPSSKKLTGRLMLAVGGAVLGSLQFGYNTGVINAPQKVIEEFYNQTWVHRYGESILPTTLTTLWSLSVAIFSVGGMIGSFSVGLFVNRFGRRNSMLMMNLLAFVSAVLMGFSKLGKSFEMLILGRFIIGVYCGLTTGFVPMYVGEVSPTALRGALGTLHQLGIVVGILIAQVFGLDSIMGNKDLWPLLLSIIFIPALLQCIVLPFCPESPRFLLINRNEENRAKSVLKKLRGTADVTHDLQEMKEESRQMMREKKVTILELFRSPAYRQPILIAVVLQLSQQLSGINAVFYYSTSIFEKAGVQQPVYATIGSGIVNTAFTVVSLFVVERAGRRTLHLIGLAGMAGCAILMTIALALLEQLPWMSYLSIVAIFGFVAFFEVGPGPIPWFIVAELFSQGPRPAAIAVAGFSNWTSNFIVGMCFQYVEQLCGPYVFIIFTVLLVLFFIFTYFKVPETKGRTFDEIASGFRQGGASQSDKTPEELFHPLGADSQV

Structure (SMILES) | inhibition [1] [%] | inhibition [2] [%] | inhibition [3] [%]
CC(C)c1ccc(C(NC(=O)C2CCCCC2)c2ccc3cccnc3c2O)cc1 (configuration not stated) | -0.43 | -0.57 | -1
O=[N+]([O-])c1cccc(-n2nc(NCc3ccc(Cl)cc3)nc2-c2ccc(F)c(C(F)(F)F)c2)c1 | 1.19 | 2.33 | 0.17
CCCN(CCC)CCCNc1ccc(C(=O)Nc2ccc(C(C)C)cc2)cc1[N+](=O)[O-] | 32.7 | 22.2 | 13.2
CC(=O)Nc1ccc(C(=O)Nc2cccc(-c3ccc(-c4nc5cc(C(F)(F)F)ccc5[nH]4)cc3)c2)cn1 | 2.59 | -0.8 | 3.05
COc1ccc2nc(C)cc(N/N=C/c3ccc([N+](=O)[O-])o3)c2c1 | 3.7 | 6.04 | 0.72
FC(F)(F)Oc1ccc(-c2cnc3ccc(NCc4ccncc4)nn23)cc1 | 2.41 | 3.58 | -1.87
CNC(=O)c1cnc(Nc2ccc(OCC(O)CN(C)C)cc2)nc1Nc1cccc(OC(C)C)c1 (configuration not stated) | 2.84 | -0.45 | 1.38
COc1cc(/C=C/C(=O)NCC(CCNc2cc(=O)c3ccccc3[nH]2)NCc2cc(Br)cc(Br)c2)cc(OC)c1 (configuration not stated) | 2.85 | 3.71 | 2.37
COc1ccc(C=NNc2cc(C)nc3ccc(OC)cc23)c(OC)c1 | 8 | 7.55 | 2.56
O=C(Nc1cccc(-c2cccc(-c3nc4ccccc4[nH]3)c2)c1)c1csnn1 | 5.15 | 5.92 | 1.92
CCn1c(C)c(C)c2cc(C(=O)Nc3ccon3)ccc21 | 1.66 | 1.02 | 0.74
CCOC(=O)c1ccc(NC(=O)NNC(=O)c2ccc(CCN3CCC(c4nc(COCC(F)(F)F)c(-c5ccc(F)cc5)o4)CC3)cc2)cc1 | 1.09 | 1.22 | 0.84
O=C(Nc1cccc(N2CCC(NCc3cnn(-c4cccc(F)c4)c3)CC2)c1)c1ccncc1 | -0.97 | 0.64 | -0.33
CN(c1ccc(NC(=O)Nc2cc(C(C)(C)C)on2)cc1)c1ccnc(NCCN2CCOCC2)n1 | 32.3 | 57.4 | 5.4
CN(C)c1cc(NC(=O)Nc2ccccc2)c2ccccc2n1 | 2.21 | 5.06 | 2.82
CC(C)C[C@H](NC(=O)c1ccc(OCCN2CCOCC2)cc1)C(=O)N[C@H](/C=N/N1CCN(C)C1=O)CCc1ccccc1 | 3.09 | 5.16 | 3.85
CO/C(=C\C=C\c1cc2cc(Cl)c(Cl)cc2[nH]1)C(=O)NCCN1CCCCC1 | 0.85 | 1.14 | 0.35
CS(=O)(=O)c1ccc(CNCc2ccc(-c3cccc(-c4nc5ccccc5[nH]4)c3)cc2)cc1 | 17.3 | 15.6 | 14
CN1CCCN(Cc2ccc(-c3cccc(NC(=O)c4ccc(C#N)cc4)c3)cc2)CC1 | 1.03 | 4.1 | -1.1
CO/C(=C\C=C/c1cc2cc(Cl)c(Cl)cc2[nH]1)C(=O)NC1CC(C)(C)N(C)C(C)(C)C1 | 7.24 | 5.6 | 5.19
Brc1cccc(Nc2nccc(Nc3ccc(Oc4ccccc4)cc3)n2)c1 | 6.01 | 5.97 | -0.46
Cc1ccc(-c2cc(C(=O)Nc3ccc(S(=O)(=O)N4CCOCC4)cc3)[nH]n2)c(O)c1C | 4 | 0.56 | -1.4
NCC1CCCN1Cc1cccc(-c2cccc(-c3nc4cc(F)ccc4[nH]3)c2)c1 (configuration not stated) | 0.19 | 0.88 | 1.02
c1cc(CNCCc2ccncc2)cc(-c2ccc(-c3nc4ccccc4[nH]3)cc2)c1 | 1.46 | 2.38 | 0.79
OCCOCn1cnc2cnc(N[C@H]3OC[C@H](O)[C@@H](O)[C@@H]3O)nc21 | 0.99 | 2.06 | 1.69

Structure (SMILES) | inhibition [1] [%] | inhibition [2] [%] | inhibition [3] [%]
C[C@H](NC(=O)c1c(CN2CCC(NC(=O)CC(C)(C)C)CC2)c(-c2cccs2)nc2ccccc12)C1CCCCC1 | 2.07 | 1.16 | 0.4
COc1ccc2[nH]c(C)cc(=NN=Cc3cccc(F)c3)c2c1 | 5.17 | 5.7 | 2.61
Cc1cccc(-c2nc(Nc3ccncc3)c3cc(N(C)C)ccc3n2)n1 | 0.37 | -1.05 | -3.66
O=C(NC1CCN(Cc2ccccc2O)C1)c1ccc(Cl)c(Cl)c1 (configuration not stated) | 0.72 | 0.7 | -5.99
O=C(Nc1ccc(-c2nc3ccccc3[nH]2)cc1)c1ccc(Cl)c([N+](=O)[O-])c1 | 1.55 | 1.9 | 1.41
CCOc1c(CNCCCNc2nc3ccccc3[nH]2)cc(Br)cc1OC | 2.6 | -3.13 | 4.2
CCOc1ccc2[nH]c(C)cc(=NN=Cc3cccc(F)c3)c2c1 | -0.81 | -2.04 | 0.95
Nc1c2c(nc3ccc(C(=O)Nc4cc(I)c(O)c(I)c4)cc13)CCCC2 | 1.22 | 1.9 | 1.74
N=C(NCC1CC1c1ccccc1)c1cccc(C(=N)NCC2CC2c2ccccc2)n1 (configuration not stated) | 5.1 | 5.88 | 6.3
COc1ccc(C=NNc2nc3ccccc3[nH]2)cc1O | -3.31 | -1.02 | 1.86
CCNc1cc(C(=O)N[C@@H](Cc2ccccc2)[C@H](O)CNC23CC4CC(CC(C4)C2)C3)cc(N2CCCCS2(=O)=O)c1 | 3.41 | 3.36 | -0.1
COc1ccc(C=NN=c2cc(C)[nH]c3ccc(C)cc23)c2ccccc12 | 0.11 | 1.75 | -1.89
CCCCCCCN(CCCCCCC)CCCC(=O)Nc1ccnc2ccc(OC)cc12 | 1.2 | 1.31 | -1.2
CCNc1cc(C(=O)N[C@@H](Cc2ccccc2)[C@H](O)CNC(CC)c2cccc(Cl)c2)cc(N2CCCCS2(=O)=O)c1 (some centres not stated) | 4.81 | 1.05 | -0.27
Cc1ccccc1C1CCN(C2CCC(NC(=O)/C=C/c3ccc(Cl)cc3)CC2)CC1 (configuration not stated) | 1.76 | 2.6 | 2.42
CCCCN(CCCC)C(=O)CC(O)c1cc2c(Cl)cc(Cl)cc2c2cc(C(F)(F)F)ccc12 (configuration not stated) | 1.87 | 1.18 | 2.43
Fc1ccccc1-c1cc(Nc2ccncc2)nc(-c2cccnc2)n1 | 0.54 | 1.28 | -6.71
Fc1cc(Cl)ccc1Nc1ccnc2cc(-c3ccc(CN4CCCCC4)o3)ccc12 | 2.55 | 1.59 | 0.77
C=CCn1c(=N)n(CC(O)c2ccc(Cl)c(Cl)c2)c2ccccc21 (configuration not stated) | 2.79 | 3.84 | 0.9
CCOc1cc(C)ccc1N1CCN(CCCCNC(=O)c2ccc(NC(=O)c3ccc(Cl)cc3)cc2)CC1 | 0.02 | -2.19 | -0.2
CCOC(=O)CCCOc1cc(Cc2cnc(N)nc2N)cc(OC)c1OC | 6.94 | 5.94 | 7.18
CCCCNc1nc(NCCCC)c2c(C)c(Cc3ccccc3)c(NCCCC)nc2n1 | 39.8 | 43.6 | 12.3
NC1CCN(Cc2ccc(-c3ccc(-c4nc5cc(F)ccc5[nH]4)s3)cc2)C1 (configuration not stated) | 0.37 | 4.62 | 5.81
O=C(NCCc1cccc(Cl)c1Cl)c1ccc(N2CCN(c3ccncc3)CC2)nc1 | 38.6 | 16.9 | 21.8
